A selection: hits, their analogues and other compounds. The true share with any hit is near 1.6%.
Myeloid diff MLP: myeloid differentiation induction; ER-HoxA9 myeloid progenitors, lysozyme-GFP differentiation, flow cytometry; calls only at 10 µM; 360,000 tested, 1% active; AID 624256;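 active = normalized GFP-positive differentiation at or above the plate's own cutoff, the solvent-only control mean plus 3 SD; inconclusive = no clear call, values can overlap the other calls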;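 note: cells exposed to compound for four days before flow analysis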
N-glyco inh: N-linked glycosylation inhibition; AID 588692; 360,000 tested, 0.23% active; reporter increase, % at 12.5 µM; D54 ERlucT glycosylation luciferase reporter, 24 h; percent of 100 nM tunicamycin response;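 active = mean luciferase reporter signal, scaled so untreated is 0 and the glycosylation-blocking control 100, at or above a set limit in every replicate; inconclusive = mean reaches the limit but not every replicate does; inactive = mean below the limit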;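 note: luciferase carries N-glycosylation sites so blocking glycosylation raises the light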
Vif inh: inhibitors of HIV Vif. AID 602346. inhibition, % at 7.49 µM. HEK293T cells, Vif self-association by quenched fluorescence, imaging, 24 h. 340,000 tested, 0.35% active; in the data active = inhibition above about 50%, passing the limit was not always enough; inconclusive = no clear call, values can overlap the other calls; inactive = below about 31%
RAD54 branch: blocks human RAD54 Holliday junction branch migration; FAM/BHQ fluorescence; inhibition, % at 10.4 µM; 360,000 tested, 0.14% active;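 active = mean normalized replicate activity at least 40 and at least half of replicates scoring 40 or more; inconclusive = only one of the two criteria met; inactive = mean below 40 and under half of replicates reaching 40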;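 note: inhibitors cause a drop in the FAM fluorescence signal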
Target sequence (Q92698 whole entry, looked up): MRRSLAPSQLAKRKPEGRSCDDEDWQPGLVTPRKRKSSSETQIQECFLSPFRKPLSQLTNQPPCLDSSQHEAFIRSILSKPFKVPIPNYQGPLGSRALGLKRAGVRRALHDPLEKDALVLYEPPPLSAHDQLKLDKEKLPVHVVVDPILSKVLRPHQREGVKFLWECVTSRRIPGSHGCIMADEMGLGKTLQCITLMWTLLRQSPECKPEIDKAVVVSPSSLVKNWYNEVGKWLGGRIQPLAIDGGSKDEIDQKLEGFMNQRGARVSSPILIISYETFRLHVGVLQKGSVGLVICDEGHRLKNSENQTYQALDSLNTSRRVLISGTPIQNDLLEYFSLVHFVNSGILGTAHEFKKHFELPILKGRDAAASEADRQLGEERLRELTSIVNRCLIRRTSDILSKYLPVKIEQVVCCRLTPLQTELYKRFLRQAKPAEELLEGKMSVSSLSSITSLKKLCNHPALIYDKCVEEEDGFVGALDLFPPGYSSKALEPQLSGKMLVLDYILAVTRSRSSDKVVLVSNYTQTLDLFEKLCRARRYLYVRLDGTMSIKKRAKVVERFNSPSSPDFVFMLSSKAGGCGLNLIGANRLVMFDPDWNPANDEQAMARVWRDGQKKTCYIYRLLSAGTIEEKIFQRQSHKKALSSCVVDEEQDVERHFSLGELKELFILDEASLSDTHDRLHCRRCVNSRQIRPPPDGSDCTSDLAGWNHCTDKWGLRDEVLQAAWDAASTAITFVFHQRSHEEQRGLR
ABCB6 inh 2: inhibitors of human ABC transporter ABCB6. 360,000 tested, 0.19% active. K562-ABCB6 porphyrin accumulation, flow cytometry, 1 h; stronger effect = lower value. fluorescence ratio to DMSO, % at 10 µM. Q9NP58;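 active = fluorescence ratio to DMSO below 75%, the collection mean minus 3 SD; inconclusive = too few cells collected in the well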;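 note: signal is porphyrin accumulated inside mitochondria; lower ratio means ABCB6 inhibition with less porphyrin fluorescence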
DNA binding: DNA binding artifact in Rad54 counter-screen. shares compounds with RAD54 branch. Acridine orange-DNA displacement, fluorescence polarization, 20 min. AC50, µM (series often up to 35 µM). 460 tested, 8% active. AID 651673;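 active = signal drop giving an AC50 within twice the top valid tested concentration of each sample, actives reach about 35 µM in these data; inactive = activity opposite to expected, plus the rest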;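 note: polarization loss reports compound binding to salmon sperm DNA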
Of the large screens only hits and unclear results are named; the others gave an inactive call (follow-up assays come after a bar, where shown).

c1cc2c3c(cccc3c1)C(N1CCCCC1)=N2	RAD54 branch 65 | DNA binding inactive
Cc1ccc2[nH]c(=O)c3cc(C(=O)NCCN4CCN(C)CC4)sc3c2c1	RAD54 branch 57 | DNA binding inactive
CCN1CCN(c2nc(N)c([N+](=O)[O-])c(Nc3cccc(C)c3)n2)CC1	RAD54 branch inconclusive | DNA binding inactive
CN1C[C@@H]2[C@H](c3ccccc31)[C@H](CO)N2Cc1ccccc1F	none (no result: Myeloid diff MLP, N-glyco inh, Vif inh, ABCB6 inh 2)
Cc1oc(-c2ccccc2)cc1C(=O)NCc1ccncc1	none (no result: RAD54 branch)
CCNC(=O)C[C@H]1CC[C@H](NS(=O)(=O)c2ccc(F)cc2)[C@@H](CO)O1	none (no result: Myeloid diff MLP, N-glyco inh, Vif inh, ABCB6 inh 2)
COC(=O)Nc1nnc(COc2ccccc2)s1	RAD54 branch inconclusive | DNA binding inactive
CN(C)CCCNc1cc(-c2ccccc2)nc2cc(-c3cccc(F)c3)nn12	RAD54 branch 90 | DNA binding inactive
CN(C)C(=O)[C@@H]1[C@@H](CO)[C@@H]2Cn3c(ccc(C4=CCCC4)c3=O)[C@H]1N2CC1CC1	none (no result: Myeloid diff MLP, N-glyco inh, Vif inh, ABCB6 inh 2)
c1ccc(OCCNc2ccn3nc(-c4ccccc4)cc3n2)cc1	none
Cc1noc(C)c1NC(=O)Nc1cccc2c1O[C@@H](CN(C)C(=O)NC(C)C)[C@H](C)CN([C@H](C)CO)C2=O	none (no result: Myeloid diff MLP, N-glyco inh, Vif inh, ABCB6 inh 2)
CN(C)C(=O)C[C@H]1CC[C@H]2[C@@H](COc3ccc(NS(=O)(=O)c4cccc(F)c4)cc3C(=O)N2C)O1	none (no result: Myeloid diff MLP, N-glyco inh, Vif inh, ABCB6 inh 2)
CCN(CC)CC(=O)Nc1cc(N(C)C)nc2ccccc12	RAD54 branch 51 | DNA binding inactive
COC(=O)Nc1nnc(COc2cccc(C)c2)s1	none (no result: RAD54 branch)
CCOC(=O)/C=C1/N(C)c2ccccc2C1(C)C	none
COc1ccc2nc(C)cc(Nc3ccc(N4CCOCC4)cc3)c2c1	N-glyco inh 49, RAD54 branch inconclusive | DNA binding inactive
Cc1ccc(Nc2cc(C)nc3c(C)cccc23)cc1	RAD54 branch inconclusive | DNA binding inactive
Cc1ccc(C(=O)N/N=C/c2ccc([N+](=O)[O-])s2)cc1	Myeloid diff MLP inconclusive (no result: RAD54 branch)
O=S(=O)(c1ccc(-c2nnc(SCc3ccccc3)o2)cc1)N1CCCC1	RAD54 branch inconclusive | DNA binding inactive
O=C(Cc1ccccc1)NNc1c2ccccc2nc2ccccc12	none (no result: RAD54 branch)
Cn1c2ccc(F)cc2c2ncn(CCN3CCOCC3)c(=O)c21	none (no result: RAD54 branch)
O=Nc1c(O)c2ccccc2c2ccccc12	Myeloid diff MLP inconclusive
Cc1cccc(C(O)c2ncc(-c3ccccc3Cl)[nH]2)c1C (stereo unspecified)	none (no result: Vif inh)
Cc1cc(C)c2c(c1)c1nnc(SCCN3CCCCC3)nc1n2C	RAD54 branch 73 | DNA binding inactive
CCOC(=O)c1[nH]c2cc3c(cc2c1CCCN1C(=O)c2ccccc2C1=O)OCCO3	RAD54 branch inconclusive | DNA binding inactive
COc1ccc2nc(-c3ccc(N)cc3)[nH]c2c1	RAD54 branch 77 | DNA binding inactive
CCS(=O)(=O)c1nc(S(=O)(=O)c2ccc(C)cc2)c(N2CCOCC2)s1	none
CCN1CCN(c2ccc(NC(=O)c3cc4ccccc4cc3OC)cc2C)CC1	RAD54 branch 54 | DNA binding inactive
CC(C)C#Cc1cnc2c(c1)C(=O)N([C@@H](C)CO)C[C@@H](C)[C@@H](CN(C)C(=O)C1CCC1)O2	none (no result: Myeloid diff MLP, N-glyco inh, Vif inh, ABCB6 inh 2)
CN1CCN(CCNC(=O)c2cc3c(=O)n(C)c4ccccc4c3n2C)CC1	RAD54 branch 64 | DNA binding inactive
COc1ccc2nc(C)cc(Nc3ccc(C)cc3)c2c1	RAD54 branch 57 | DNA binding inactive
COc1cccc(C(=O)Nc2ccc3c(c2)OC[C@@H](C)NC[C@@H](C)[C@H](OC)CN(C)C3=O)c1	none (no result: Myeloid diff MLP, N-glyco inh, Vif inh, ABCB6 inh 2)
Cn1c2ccc(F)cc2c2ncn(CCCN(CCO)CCO)c(=O)c21	RAD54 branch 54 | DNA binding inactive
Cc1[nH]ccc2cc3nc4ccccc4c3cc12	RAD54 branch 83 | DNA binding inactive
CCCN1CCN(CCCNC(=O)c2cc3c(=O)n(C)c4ccccc4c3n2C)CC1	RAD54 branch inconclusive | DNA binding inactive
Cc1ccc2nc(Cl)c3cc(C(=O)NCCCN4CCCC4)sc3c2c1	RAD54 branch 79 | DNA binding inactive
Oc1cccc2ccc(Nc3ccccn3)nc12	RAD54 branch 94 | DNA binding inactive
